This note sets out measurements from PubChem BioAssay AID1578 (Sanford-Burnham Center for Chemical Genomics, 2009).

The structures appear in SMILES notation. Several values for one entry are separate records, joined by “and”; a condition that tells them apart may be missing. Equal values may be shown once. Among all 290,000 compounds or so, about 3,000 (1%) were called active. This is one part of a sample in which actives are shown more often than they occur. No stated cut-off is given here; in the data, active means inhibition mostly above about 36% (no sharp cut-off); inactive means mostly below about 34%. Where a structure was tested more than once in an assay, its records may differ in their call.

The nature of this assay: NOD1 signaling inhibitors, primary screen, cell-based, luminescence, uHTS (AID 1578).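 Further: HEK-293T reporter cells stimulated with the NOD1 agonist gamma-tri-DAP.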 Conditions: NOD1-driven NF-kB luciferase reporter cells, at 4 µM, stronger effect = higher value. A general note: Reporter assays use an easily measured gene product as a stand-in for the process of interest.
In general, inhibition refers to the drop in the measured response relative to a control, in per cent. On to `Cc1cc(C(=O)OCC(=O)NC(C)C)c(C)o1`, for which the inhibition is -4% (inactive).

Consider `Cc1onc(-c2ccccc2Cl)c1C(=O)N/N=C(\N)COc1ccc(Cl)cc1`, for which the inhibition is 8.6% (inactive).

For the compound `O=C(COc1ccc(S(=O)(=O)N2CCOCC2)cc1Cl)NCc1ccccn1`, the inhibition is -57.1% (inactive).

Consider `COc1cccc2c1OCC(C(=O)O)C2` (stereo not drawn), for which the inhibition was -26.7% (inactive).

`Cc1c(CCC(=O)O)c(=O)oc2c(C)c3occ(-c4ccc(Br)cc4)c3cc12`: the inhibition is 27.8% (inactive).

Regarding `Cc1cc(-c2ccc(C)c(S(=O)(=O)NCc3ccc(OC(C)C)cc3)c2)on1`, the inhibition is -14.2% (inactive).

Take `CN(C)c1ccc(NC(=O)C(=O)C2C(=O)Nc3ccccc32)cc1` (stereo not drawn): the inhibition was -9.3% (inactive).

In the case of `COc1cc(NC(=O)c2ccco2)c(OC)cc1NC(=O)CSc1ncc(-c2ccc(F)cc2)[nH]1`, the inhibition is -33.5% (inactive).

Regarding `Cc1cc(=O)[nH]c(SCC(=O)Nc2ccc(Br)cc2)c1C#N`, the inhibition is 67.2% (active).

With `O=C(O)CCCn1cc(NC(=O)c2c(F)cccc2F)cn1`, the inhibition was -50.2% (inactive).

Turning to `CCOc1ccc(NC(=O)C2CCN(S(=O)(=O)c3ccc4c(c3)CC(C)N4C(C)=O)CC2)cc1` (stereo not drawn), the inhibition is -19.4% (inactive).

As to `Cc1cc(=O)n2[nH]c(C)c(-c3ccccc3)c2n1`, the inhibition is -4.2% (inactive).

As to `COC(=O)c1cn(CCOc2ccccc2)c2ccccc12`, the inhibition was -11.9% (inactive).

For `O=C(Nc1ccccc1)c1c(F)cccc1F`, the inhibition was -2.4% (inactive).

For the compound `Cc1ccc(OCC(=O)NC(C)c2ccc(Cl)c(Cl)c2)c([N+](=O)[O-])n1` (stereo not drawn), the inhibition is -30.1% (inactive).

As to `N#CN=C(c1ccccc1)c1ccccc1`, the inhibition was -20.8% (inactive).

As for `COc1ccc(/C=C/C(O)=C2/C(=O)NC3(C)CC2c2ccccc2O3)c(OC)c1OC` (stereo not drawn), the inhibition was 69.9% (active).

As to `COc1ccc(-c2nc3ccccn3c2NCc2ccc3c(c2)OCO3)cc1`, the inhibition is -27.1% (inactive).

`Cc1ccc(-c2cc(C(F)F)n3ncc(C(=O)N4CCCCC4c4cccnc4)c3n2)cc1` (stereo not drawn): the inhibition was 2.1% (inactive).

Regarding `Cc1ccc(NC(=O)c2cncc(Br)c2)nc1`, the inhibition is -55.8% (inactive).

As to `Cc1cc2cc(CCNC(=O)c3cccc([N+](=O)[O-])c3)c(=O)[nH]c2cc1C`, the inhibition is 3.3% (inactive).

On to `CCOc1cccc(CNc2ccc(O)cc2)c1OCc1ccc(Cl)cc1`, for which the inhibition was 22.1% (inactive).

With `Cc1ccc(N(NC(=O)C(O)(c2ccccc2)c2ccccc2)C(=O)CCl)cc1`, the inhibition is 87.3% (active).

Take `COc1ccc(CNc2cc(NCCCO)c([N+](=O)[O-])c3nonc23)cc1`: the inhibition was 48.5% (active).

Regarding `Cc1nc2c(c(C)nn2-c2ccccc2)c(C)c1Cl`, the inhibition is 6.2% (inactive).

Take `CCOC(=O)C1(CCc2ccccc2)CCN(Cc2ccc(C(=O)OC)cc2)CC1`: the inhibition is 13.7% (inactive).

As to `Cc1cc(C)c(-n2c(SCCS(=O)(=O)c3ccc(F)cc3)n[nH]c2=O)c(C)c1`, the inhibition is 69.7% (active).

Take `CCOc1ccc(NC(=O)c2cnsn2)cc1`: the inhibition is -6.3% (inactive).

For `O=C(O)c1cc(-c2ccco2)nc2ccc(Br)cc12`, the inhibition was 75.3% (active) and -18.2% (inactive).

`CC(=O)N1c2ccccc2C(C)(c2ccccc2)CC1(C)C` (stereo not drawn): the inhibition was 0.7% (inactive).

Take `CC(C)N(C(=O)CSc1nnc(NC(=O)C2CCC2)s1)C(C)C`: the inhibition was -7.8% (inactive).

Consider `COc1ccc(COc2cc(-c3cccc(OC)c3)nc3ccc(NC(=O)c4ccc(OC)cc4)cc23)cc1`, for which the inhibition is 41.3% (inactive).

On to `Cc1ccc(-n2[nH]c(C)c(/C=N/NC(=O)c3ccc([N+](=O)[O-])cc3)c2=O)c(C)c1`, for which the inhibition was -20.9% (inactive).

As to `Cc1nc2ccccc2cc1C(=O)Nc1ccccc1Cl`, the inhibition is -21.8% (inactive).

As for `CCCCCN1C=CC(=C2C(=O)c3ccccc3C2=O)C=C1`, the inhibition was 93.3% (active).

Turning to `O=C(O)c1ccc(Nc2ncnc3scc(-c4ccccc4)c23)cc1`, the inhibition was -63% (inactive).

Consider `COc1ccc(-c2[nH]ncc2CN2CCCC2c2nonc2C)c(F)c1` (stereo not drawn), for which the inhibition was -55.4% (inactive).

For `S=C(Nc1ccccc1)N1CCN(c2ccccn2)CC1`, the inhibition was -29.8% (inactive).

With `Cc1cc(C(=O)NNS(=O)(=O)c2ccc(C(C)(C)C)cc2)nn1C(C)(C)C`, the inhibition was -6.5% (inactive).

For the compound `COc1ccc(CCNC(=O)CSc2nc3ccccc3o2)cc1`, the inhibition was -19.1% (inactive).

For the compound `Nn1c(Cc2ccccc2)n[nH]c1=S`, the inhibition was -24.7% (inactive).

Consider `O=C(Cc1ccc([N+](=O)[O-])cc1)NCc1ccc2c(c1)OCO2`, for which the inhibition was -15.5% (inactive).

Take `CSc1ccccc1-c1n[nH]c(=S)o1`: the inhibition was -15% (inactive).

Turning to `Cc1cc(=O)oc(C)c1C(=O)OCC(=O)c1ccc(Cl)cc1`, the inhibition is 79.2% (active).

Take `COc1cccc(N2C(=O)N(c3ccccc3Cl)C3CS(=O)(=O)CC32)c1` (stereo not drawn): the inhibition is -14.5% (inactive).

As to `CC(C)COC(=O)c1cccc2c1-c1ccccc1/C2=N\O`, the inhibition is 14.1% (inactive).

Consider `COc1ccc(N(CC(=O)NCc2ccco2)C(=O)CNS(=O)(=O)c2ccc(Cl)cc2)cc1`, for which the inhibition was 4.6% (inactive).

For the compound `CCOC(=O)N1CCN(C(=O)c2c[nH]c3ccc(S(=O)(=O)N(C)c4ccc(F)cc4)cc3c2=O)CC1`, the inhibition was -23.5% (inactive).

On to `Cc1ccc(C(NC(=O)NCCCN2CCOCC2)=C(Cl)Cl)cc1F`, for which the inhibition is 34.4% (inactive).

`Cc1cccc(N2CCN(C(=O)c3cc(S(=O)(=O)N4CCOCC4)cn3C)CC2C)c1` (stereo not drawn): the inhibition was -17.7% (inactive).

`Cc1ccc(S(=O)(=O)NC(C)(C)CSc2ncccn2)cc1`: the inhibition was -3.5% (inactive).

As to `CSc1ccc(/C=C/C(=O)OCC(=O)N(C)CCC#N)cc1`, the inhibition is -23% (inactive).

In the case of `Cc1cc(C(=O)NC2CCCc3c2cnn3-c2cccc(C)c2C)no1` (stereo not drawn), the inhibition was 11.2% (inactive).

As for `CC(C)Nc1nnc(SCC(=O)Nc2ccc3c(c2)C(=O)c2ccccc2C3=O)s1`, the inhibition was 83.7% (active).

Take `O=C(NCCc1ccccc1)C(=O)NCC1OCCN1S(=O)(=O)c1ccc(Cl)cc1` (stereo not drawn): the inhibition was -1.1% (inactive).

With `Cc1cc(-c2ccc(C)c(S(=O)(=O)NCc3cccc(Br)c3)c2)on1`, the inhibition is -20.4% (inactive).

Consider `O=C(CCCNS(=O)(=O)c1cccc2nsnc12)NCc1ccc(Cl)cc1`, for which the inhibition was -12% (inactive).

On to `COc1ccc(C2CC(c3cccs3)=NN2c2nc(-c3ccccc3)cs2)cc1OC` (stereo not drawn), for which the inhibition was -16.1% (inactive).

As to `CCCCCCC1CC(=O)NC(=S)N1` (stereo not drawn), the inhibition is -3% (inactive).

Turning to `Cc1nc2ccc(NS(=O)(=O)c3ccc(F)cc3)cc2s1`, the inhibition is 7.8% (inactive).

Regarding `CCCN1C/C(=C/c2ccc3c(c2)OCO3)C(=O)/C(=C/c2ccc3c(c2)OCO3)C1`, the inhibition was 67.2% (active).

Turning to `CC(=O)Nc1ccc(S(=O)(=O)Nc2ccn(Cc3ccccc3Cl)n2)cc1`, the inhibition was -42.3% (inactive).

Consider `COc1ccc(/C(O)=C2/C(=O)C(=O)N(c3ccccn3)C2c2ccc(C(C)C)cc2)cc1` (stereo not drawn), for which the inhibition was -7.2% (inactive).

On to `COc1cccc(NC(=O)Nc2cccn(Cc3ccccc3)c2=O)c1`, for which the inhibition was -11% (inactive).

`CSc1ccc(OC2CCCCC2NS(=O)(=O)c2ccccc2)cc1` (stereo not drawn): the inhibition was -17% (inactive).

On to `Cc1ccc(S(=O)(=O)N/N=C/c2c[nH]c3ccccc23)cc1`, for which the inhibition is 62.4% (active).

As to `CCCCCCc1cc2cc(S(=O)(=O)c3ccc(C)cc3)c(=O)oc2cc1O`, the inhibition is -36.3% (inactive).

Consider `O=C(CN1CCCCC1)N1c2ccccc2CCc2ccccc21`, for which the inhibition was 7.5% (inactive).

For the compound `O=C(NC1CCCN(c2ccc(C(F)(F)F)cn2)C1)c1ccncc1` (stereo not drawn), the inhibition was -22% (inactive).

Consider `CNC(=S)N/N=C/c1c(C)c(C(=O)c2ccc(F)cc2)n2ccccc12`, for which the inhibition was 0.6% (inactive).

On to `CC/C=C/C(=O)N1CC2(CC(c3cccc(NC(=O)c4ccccc4)c3)=NO2)C[C@@H]1C(N)=O` (stereo partly drawn), for which the inhibition is 20.5% (inactive).

For `Cc1ccc(C(=O)c2no[n+]([O-])c2C(=O)c2ccc(C)cc2)cc1`, the inhibition was 18% (inactive).

`C=C(C)Cn1c(NCCC)nc2c1c(=O)n(C)c(=O)n2C`: the inhibition is -26.6% (inactive).

Regarding `CC(=O)N1[C@H](Cc2ccccc2)C=C[C@]1(C)C(=O)NCc1ccccn1`, the inhibition was -2.7% (inactive).

For the compound `O=C(COC(=O)c1cc([N+](=O)[O-])ccc1Cl)NC1CCCC1`, the inhibition was 1.2% (inactive).

With `Cc1cc(C)n2nc(N)c(N=Nc3ccc4c(c3)OCO4)c2n1`, the inhibition was 22.6% (inactive).

For `Cc1cc(C(=O)Nc2nnc(C(F)(F)F)s2)cs1`, the inhibition is -7.7% (inactive).

For the compound `O=C(NC1CCCCCC1)c1cc(S(=O)(=O)N2CCCCC2)ccc1N1CCOCC1`, the inhibition was -7.1% (inactive).

Regarding `COc1ccccc1N1CCN(/N=C/c2cc(Br)ccc2F)CC1`, the inhibition was -42.6% (inactive).

As for `c1ccc(COn2nnc3ccccc32)c(COn2nnc3ccccc32)c1`, the inhibition was -7.5% (inactive).

With `COC(=O)c1cn(NC(=O)c2ccccc2[N+](=O)[O-])c(=O)c2ccccc12`, the inhibition is -27.3% (inactive).

Consider `CC(C)Cn1c(N)c(C(=O)COC(=O)C2CCCCC2)c(=O)n(C)c1=O`, for which the inhibition is 0.4% (inactive).

Regarding `CCOc1ccc2c(c1)C(C)=CC(C)(C)N2S(=O)(=O)c1ccc(C)cc1`, the inhibition was -31.4% (inactive).

Regarding `O=C(N/N=C/c1cc(Br)cc([N+](=O)[O-])c1O)c1ccc(NC(=O)c2ccc(F)cc2)cc1`, the inhibition was 7% (inactive).

On to `Cc1nc(SCC(=O)N2CCN(c3ccccc3)CC2)c2oc3ccccc3c2n1`, for which the inhibition is 33.4% (inactive).

Turning to `COc1cccc(-c2cc(C(F)(F)F)nc(-n3cccn3)n2)c1`, the inhibition is -19.7% (inactive).

Regarding `COc1ccc(-c2cnnc(N/N=C/c3ccc(O)cc3)n2)cc1`, the inhibition is -15.9% (inactive).

For the compound `Cc1ccc2c(c1)c(N=O)c(O)n2Cc1ccc(Cl)cc1`, the inhibition is 31.7% (inactive).

For the compound `CC(C)(C)c1ccc(C(=O)Nc2ccc(Oc3cccnc3)nc2)cc1`, the inhibition is 29% (inactive).

As to `CC(=O)c1cccc(NC(=O)c2cnn3ccccc23)c1`, the inhibition was -1% (inactive).

Regarding `COc1ccc(NC(=O)c2ccc(-c3csc(C)n3)cc2)cc1`, the inhibition was -5.5% (inactive).

In the case of `CCOC(=O)N1CCN(CC(=O)Nc2ccc(F)c(F)c2)CC1`, the inhibition was 10.6% (inactive).

Regarding `CCc1ccc(NC(=O)C(=O)NCCN2CCN(Cc3ccc([N+](=O)[O-])cc3)CC2)cc1`, the inhibition is 12.5% (inactive).
